Candida biofilm: clotrimazole potentiators killing Candida biofilms, primary screen, with clotrimazole, Alamar Blue; C. albicans biofilm + clotrimazole; inhibition, % at 6 µM; 85,000 tested, 0.14% active; AID 834, 2007;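 active means inhibition above 20%; inactive means inhibition below 20%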;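 further: preformed 24 hr biofilms exposed to compound for 48 hr; 0% = biofilm without compound and 100% = blank killed by clotrimazole plus chlorhexidine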
ERa coact inh: ERα–SRC-1 coactivator interaction inhibitors, primary screen, biochemical, TR-FRET, ERα LBD, estradiol-bound; Estrogen receptor (Homo sapiens), P03372; TR-FRET ER-alpha LBD / SRC-1 peptide; inhibition, % at 25.6 µM; 86,000 tested, 1.7% active; AID 629, 2007; in the data active means inhibition above about 50%;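 further: 0% = receptor plus peptide control and 100% = peptide only without receptor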
E-sel TNF inh: E-selectin induction blockers in HUVEC – imaging, immunofluorescence, high content, primary screen | inhibition, % at 2 µM | HUVEC TNFa-induced E-selectin immunofluorescence | AID 1246, 2008 | 120,000 tested, 0.71% active;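 active means inhibition above the batch mean plus 3 SD, and confirmed as a hit on visual image review, cut at about 43% in these data; inconclusive means passes the inhibition cutoff but fails visual image review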;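 further: 0% = TNF-stimulated DMSO wells and 100% = unstimulated control wells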
cytoskel mod: modifiers of F-actin cytoskeleton organization, primary screen, imaging, HUVEC, phalloidin staining, high-content imaging; AID 836, 2007; 91,000 tested, 0.18% active; HUVEC TNFa F-actin phalloidin imaging; inhibition, % at 2 µM;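 active means inhibition above the batch mean plus 3 SD and confirmed as a hit by visual image inspection, cut at about 30% in these data, passing the limit was not always enough; inconclusive means above the inhibition threshold but rejected on visual inspection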
ERa SRC1 pot: enhancers of ERα–SRC-1 coactivator binding, primary screen, biochemical, TR-FRET, ERα LBD, low estradiol; coactivator binding (% of control), % at 25.6 µM; 86,000 tested, 1.3% active; AID 639, 2007; Estrogen receptor (Homo sapiens), P03372; TR-FRET ERalpha-LBD/SRC-Cy5 coactivator binding, 2 h; 100 = basal binding, no effect; in the data active means activity above about 200%;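 further: binding measured in presence of low estradiol as agonist stimulus; 0% = peptide alone without receptor and 100% = receptor with peptide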
ERb SRC1 inh: inhibitors of ERβ-SRC1 coactivator interaction, primary screen, biochemical, TR-FRET, ERβ LBD, SRC-1 peptide; Estrogen receptor beta (Homo sapiens), Q92731; TR-FRET ER-beta LBD / SRC1-Cy5 peptide binding; receptor agonist-loaded with 1 µM estradiol; inhibition, % at 25.6 µM; 86,000 tested, 1.3% active;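 active means compounds whose percent inhibition of the receptor-coactivator binding signal exceeds about 50% in the single-dose screen, limit read from the data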;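 further: 0% = receptor plus peptide wells without compound and 100% = peptide-only wells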
Target sequence (Q92731 whole entry, looked up, the tested form may be a part): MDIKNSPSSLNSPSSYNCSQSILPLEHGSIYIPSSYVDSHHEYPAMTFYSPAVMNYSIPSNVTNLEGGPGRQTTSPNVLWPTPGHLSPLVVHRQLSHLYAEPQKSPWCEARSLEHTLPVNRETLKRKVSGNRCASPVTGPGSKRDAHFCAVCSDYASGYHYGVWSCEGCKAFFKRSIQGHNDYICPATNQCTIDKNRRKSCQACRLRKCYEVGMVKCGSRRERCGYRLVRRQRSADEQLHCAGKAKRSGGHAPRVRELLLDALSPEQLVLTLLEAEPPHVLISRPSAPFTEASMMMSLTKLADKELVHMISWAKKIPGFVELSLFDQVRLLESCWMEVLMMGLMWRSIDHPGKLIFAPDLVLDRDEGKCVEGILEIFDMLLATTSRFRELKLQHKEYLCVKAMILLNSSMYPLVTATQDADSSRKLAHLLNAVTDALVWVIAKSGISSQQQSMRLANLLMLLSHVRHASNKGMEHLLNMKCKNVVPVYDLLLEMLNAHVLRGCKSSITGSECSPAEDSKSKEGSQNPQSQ
Starred values were filed as active, the others as inactive; [ ] = another dose, or the depositor's remark. Compounds with a hit are over-represented: about 2.9% of the library has one in this group of screens.

Screening COc1ccc(C)cc1-n1nnnc1SCC(=O)Nc1cc(C)on1 returned Candida biofilm 6, ERa coact inh 7, E-sel TNF inh -40, ERa SRC1 pot 115 and ERb SRC1 inh 8.
Screening COc1cccc(C(C(=O)NC(C)(C)C)N(CC(C)C)C(=O)CCC(=O)Nc2cc(C)on2)c1OC (stereo not given) returned E-sel TNF inh -17.
Screening COc1cccc(C2CC(c3ccc(F)cc3)Nc3nc(N)nn32)c1 (stereo not given) returned Candida biofilm 4, ERa coact inh 9, cytoskel mod -7, ERa SRC1 pot 308* and ERb SRC1 inh 16.
For COC(=O)c1sc2nc(-c3ccco3)ccc2c1N the results were Candida biofilm 0, ERa coact inh 54*, E-sel TNF inh -55, cytoskel mod 12, ERa SRC1 pot 66 and ERb SRC1 inh 73*.
Screening N#Cc1ccsc1NC(=O)COC(=O)c1ccc2ccccc2c1 returned E-sel TNF inh 97*.
Screening O=C1Nc2ccc(S(=O)(=O)NCc3ccccn3)c3cccc1c23 returned Candida biofilm -2, ERa coact inh 33, E-sel TNF inh 7, cytoskel mod 2, ERa SRC1 pot 81 and ERb SRC1 inh 61*[fluorescence artefact?].
Screening CCCn1c(N)c(C(=O)CSc2nnc(C)n2Cc2ccccc2)c(=O)n(C)c1=O returned Candida biofilm 3, ERa coact inh -1, E-sel TNF inh 5, cytoskel mod -2, ERa SRC1 pot 96 and ERb SRC1 inh -1.
For CCCc1cc(=O)oc2cc(OCC(=O)N3CCc4ccccc43)ccc12 the results were Candida biofilm 3, ERa coact inh 12, E-sel TNF inh -1, cytoskel mod 3, ERa SRC1 pot 335*[fluorescence artefact?] and ERb SRC1 inh 20.
For CNc1ccc(Br)cc(C(=O)/C=C/c2cc(OC)ccc2OC)c1=O the results were Candida biofilm 3, ERa coact inh 71*[fluorescence artefact?], E-sel TNF inh -2, cytoskel mod -4, ERa SRC1 pot 56 and ERb SRC1 inh 65*[fluorescence artefact?].
For CC(C)(C)C1C/C(=C/c2ccccn2)C(=O)/C(=C/c2ccccn2)C1 (stereo not given) the results were E-sel TNF inh 100*.
For CNC(=S)N(Cc1ccc(OC)cc1)Cc1cc2ccc(C)cc2[nH]c1=O the results were E-sel TNF inh -12.
`O=C(NCc1ccc(Cl)cc1)c1cc(-c2cccs2)on1` gave Candida biofilm 7, ERa coact inh 95*, cytoskel mod -14, ERa SRC1 pot 98 and ERb SRC1 inh 14.
O=S(=O)(NCCn1ccc2ccccc21)c1ccccc1 was read as Candida biofilm 6, ERa coact inh -9, E-sel TNF inh 5, cytoskel mod -4, ERa SRC1 pot 98 and ERb SRC1 inh -5.
O=c1nc2n(c3ccccc13)Cc1ccccc1-2 was read as Candida biofilm 8, ERa coact inh 10, ERa SRC1 pot 137 and ERb SRC1 inh 5.
For O=C(NCc1ccccn1)C(=O)Nc1nc(C23CC4CC(CC(C4)C2)C3)cs1 the results were E-sel TNF inh -20.
CCOC(=O)C1CCCN(Cc2c(Cl)cccc2Cl)C1 (stereo not given) was read as Candida biofilm 6, ERa coact inh -2, E-sel TNF inh 6, cytoskel mod 12, ERa SRC1 pot 100 and ERb SRC1 inh 2.
Screening c1ccc(Oc2ccc(-c3ccnc4nc(N5CCN(c6ccccc6)CC5)nn34)cc2)cc1 returned E-sel TNF inh 53* and cytoskel mod 21.
`CCOC(=O)N1CCC(NC(=O)c2ccc3c(Cl)c4c(nc3c2)CCCC4)CC1` gave E-sel TNF inh 24.
CCC1Sc2ccccc2N(CC(=O)NCc2ccc3c(c2)OCO3)C1=O (stereo not given) was read as Candida biofilm 4, ERa coact inh 6, E-sel TNF inh 95*, ERa SRC1 pot 113 and ERb SRC1 inh -13.
`COCCCn1c(Cc2csc(Nc3cccc(Cl)c3)n2)nnc1SCC(=O)OC` gave Candida biofilm 2, ERa coact inh 37, E-sel TNF inh -9, cytoskel mod 6, ERa SRC1 pot 42 and ERb SRC1 inh 61*[fluorescence artefact?].
`Nc1c(S(=O)(=O)c2ccccc2)c2nc3ccccc3nc2n1/N=C/c1ccco1` gave Candida biofilm -2, ERa coact inh 32, E-sel TNF inh 11, cytoskel mod 5, ERa SRC1 pot 61 and ERb SRC1 inh 48.
`N=c1oc2c3c4c(cc2cc1C(=O)Nc1ccccc1)CCCN4CCC3` gave E-sel TNF inh 31 and cytoskel mod 43*.
`Cc1cc(SCC(=O)NC(=O)NCc2ccco2)nc2ccccc12` gave Candida biofilm 10, ERa coact inh 9, E-sel TNF inh 6, cytoskel mod 12, ERa SRC1 pot 127 and ERb SRC1 inh 5.
For COc1cccc(-c2[nH]nc3c2C(c2ccsc2)C(C#N)=C(N)O3)c1 (stereo not given) the results were E-sel TNF inh -4 and cytoskel mod 21.
`CCCCOC(=O)c1c(C)oc2ccc(NS(=O)(=O)c3ccc4c5c(cccc35)C(=O)N4)cc12` gave Candida biofilm 9, ERa coact inh 45, E-sel TNF inh 13, cytoskel mod 10, ERa SRC1 pot 54 and ERb SRC1 inh 53*.
`NC(=O)c1c(NC(=O)c2cccs2)sc2c1CCCCCC2` gave Candida biofilm -3, ERa coact inh 60*, E-sel TNF inh -6, ERa SRC1 pot 144 and ERb SRC1 inh 33.
Cc1cc(C)nc(N/N=C/c2cc3c(cc2[N+](=O)[O-])OCO3)n1 was read as E-sel TNF inh 2.
`COC(=O)c1cn(NC(=O)c2cccc(F)c2)c(=O)c2ccccc12` gave Candida biofilm 60*, ERa coact inh 6, E-sel TNF inh 15, ERa SRC1 pot 80 and ERb SRC1 inh -9.
`CCc1cccc(Nc2cc(C)nc3nc(C)nn23)c1` gave Candida biofilm 8, ERa coact inh -7, E-sel TNF inh -7, ERa SRC1 pot 110 and ERb SRC1 inh -11.
Screening O=S(=O)(c1ccccc1)N1C2CCC1CC(O)(c1cccnc1)C2 (stereo not given) returned Candida biofilm 4, ERa coact inh -1, E-sel TNF inh 20, cytoskel mod 28, ERa SRC1 pot 127 and ERb SRC1 inh -10.
Screening O=C1C2CC=C(Cl)CC2C(=O)N1CCCCCCN1C(=O)C2CC=C(Cl)CC2C1=O (stereo not given) returned Candida biofilm 5, ERa coact inh 56*, E-sel TNF inh 15, cytoskel mod 14, ERa SRC1 pot 195 and ERb SRC1 inh 44.
